Active and inactive are the calls of the source.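 The calls were made as follows, unless noted: active = visually confirmed hit in the image check and inhibition above 20%; inconclusive = visually confirmed hit but inhibition not above 20%; inactive = no visual hit in the image check.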

Test [1] can be described thus: inhibitors of TNFa-induced NFkB p65 translocation, primary screen, imaging, HUVEC, MLSMR starter and 10KST1 sets (AID 438;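 active = inhibition above 20% together with a positive visual image hit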;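 also: compound added about 3h40 before a 20 min TNFalpha stimulation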;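 as to inhibition: signal is the nuclear over cytoplasmic p65 intensity ratio per well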). To be noted: HUVEC TNFa-induced p65 nuclear translocation; cell count: measured here: nuclei count (cytotoxicity indicator), at 2.08 µM; inhibition: at 2 µM, stronger effect = higher value, 0% TNFa-plus-vehicle, 100% no-TNFa wells.
Test [2] in a line: inhibitors of mutant huntingtin aggregation, primary screen, imaging, exon1htt(103Q)mCFP cells, high-content imaging (AID 483;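 active = visual image review flags a hit and inhibition of aggregation exceeds 20%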;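 also: compound exposure lasted 3 days before fixation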;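 as to nuclei count: percent of the per-plate median nuclei count of sample wells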). The note with it: exon1htt(103Q)mCFP cell line, aggregate imaging, at 2 µM; inhibition of aggregation: stronger effect = higher value; nuclei count: measured here: cell count, toxicity.
A short description of test [3]: inhibitors of E-selectin induction by TNFa, primary screen, imaging, HUVEC, immunofluorescence, MLSMR starter and 10KST1 sets (AID 487).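 As to inhibition: signal is fraction of cell area covered by stained E-selectin grains.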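 As to nuclei count: 100% = median nuclei count of all wells on the same plate.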 The note with it: HUVEC TNFalpha-induced E-selectin immunofluorescence imaging, at 2 µM; inhibition: stronger effect = higher value; nuclei count: measured here: cell number, toxicity.
The target of test [4] is Voltage-gated potassium channel subunit beta-2 (Rattus norvegicus) (UniProt P62483). In words: KvBeta enzyme negative modulators, primary screen, biochemical, NADPH fluorescence (AID 622;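 active = fluorescence slope higher than the sample average by over 3 SD, cut at about -0.22 in these data, passing the limit was not always enough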;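 also: slope of raw intensity against log time taken from 70 to 1610 s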). The note with it: recombinant KvBeta, 4-cyanobenzaldehyde reduction, at 10 µM, stronger effect = higher value.
Sequence of Voltage-gated potassium channel subunit beta-2 (Rattus norvegicus) (P62483 whole entry, looked up): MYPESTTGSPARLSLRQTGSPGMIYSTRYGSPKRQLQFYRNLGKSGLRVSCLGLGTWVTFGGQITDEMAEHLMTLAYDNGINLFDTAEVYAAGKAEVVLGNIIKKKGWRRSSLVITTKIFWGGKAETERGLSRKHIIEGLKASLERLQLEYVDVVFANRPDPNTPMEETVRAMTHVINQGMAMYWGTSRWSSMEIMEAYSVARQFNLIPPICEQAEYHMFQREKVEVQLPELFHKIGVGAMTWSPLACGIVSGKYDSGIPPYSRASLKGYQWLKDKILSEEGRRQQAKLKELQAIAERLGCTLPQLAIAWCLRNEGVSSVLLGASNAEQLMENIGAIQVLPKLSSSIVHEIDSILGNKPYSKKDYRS
Test [5] shares this target. The test is described as follows: KvBeta positive modulators, primary screen, biochemical, NADPH fluorescence (AID 623;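 active = NADPH fluorescence slope more negative than the mean of all samples by about 3 SD, 99.7% confidence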;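 also: fluorescence intensity change per second fitted from 20 to 320 s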). To be noted: Recombinant KvBeta, NADPH fluorescence decrease slope, 10 min; at 10 µM; stronger effect = lower value.
Test [6] deals with Alpha-2C adrenergic receptor (Homo sapiens) (UniProt P18825). In words: modulators of alpha2C/GIRK thallium flux, primary screen, cell-based, HEK293 alpha2C/GIRK1/2 (AID 624;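 active = fluorescence slope after compound addition differing from the mean of all screened samples at 99.7% confidence, in either direction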;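 also: slope of fluorescence ratio to pre-addition baseline per second over 15 to 24 s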). To be noted: thallium flux BTC fluorescence, at 10 µM, actives lie on both sides.
Sequence of Alpha-2C adrenergic receptor (Homo sapiens) (P18825 whole entry, looked up): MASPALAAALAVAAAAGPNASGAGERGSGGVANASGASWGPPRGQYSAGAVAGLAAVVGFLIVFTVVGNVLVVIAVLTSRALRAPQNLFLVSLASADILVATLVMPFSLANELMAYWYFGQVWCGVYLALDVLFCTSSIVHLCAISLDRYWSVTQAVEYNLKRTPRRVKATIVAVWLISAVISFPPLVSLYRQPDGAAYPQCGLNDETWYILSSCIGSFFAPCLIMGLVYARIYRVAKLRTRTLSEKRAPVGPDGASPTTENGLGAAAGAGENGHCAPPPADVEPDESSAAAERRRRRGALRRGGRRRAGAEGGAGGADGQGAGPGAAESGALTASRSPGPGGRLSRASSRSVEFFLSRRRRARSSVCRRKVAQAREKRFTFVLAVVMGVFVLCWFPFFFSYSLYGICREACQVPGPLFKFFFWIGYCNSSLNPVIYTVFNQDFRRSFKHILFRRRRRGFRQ
The nature of test [7]: inhibitors of Sendai virus-induced IRF3 signaling, primary screen, TLR/RLR signaling modifier project, cell-based, Sendai virus stimulus, luciferase, 10K MLSCN set (AID 602276;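 active = inhibition at or above 50% at 10 µM; inactive = inhibition below 50%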;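 also: firefly luciferase from ISG56 promoter only with Renilla not read in this screen; 0% = Sendai virus plus DMSO and 100% = medium plus DMSO without virus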). The note with it: HEK293 RL24 IRF3 luciferase reporter, at 10 µM, stronger effect = higher value. In general terms: Reporter assays use an easily measured gene product as a stand-in for the process of interest.

The nature of test [8]: inhibitors of poly I:C-induced TLR3 signaling, primary screen, cell-based, poly I:C stimulus, luciferase, 10K MLSCN set (AID 602277;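 active = inhibition of the reporter signal at or above 50%; inactive = inhibition below 50%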). To be noted: HEK293-TLR3 RL24 IRF3 luciferase reporter, at 10 µM, stronger effect = higher value.

In the case of `CCOC(=O)c1c(C)c(C(=O)NCCN2CCOCC2)c(C)n1C`, in test [1], the cell count was 607. Also, the inhibition in test [1] is -11.6% (inactive); in test [3], 1.3% (inactive); in test [7], 13.6% (inactive); in test [8] it was 22.1% (inactive). In test [2], the inhibition of aggregation was 13% (inactive). Also, the values for the nuclei count in test [2] and in test [3] were 88.4% and 103%, respectively. In addition, the fluorescence slope in test [4] is -0.496 (inactive). In addition, in test [5], the NADPH fluorescence slope was -8.5e-05 (inactive). Also, the slope in test [6] is 0.00563 (inactive).
`Cc1ccc(OCC(O)CN2C(=O)NC(C)(C)C2=O)cc1C` (centres undefined): the cell count in test [1] turned out to be 673. Further, the inhibition was -2.9% (inactive) in test [1], -19.6% (inactive) in test [3], 5.76% (inactive) in test [7] and 24.9% (inactive) in test [8]. Moreover, the inhibition of aggregation in test [2] is -21.4% (inactive). Also, the nuclei count in test [2] came to 107%; in test [3], 112%. Also, the fluorescence slope in test [4] was -0.537 (inactive). Besides, the NADPH fluorescence slope in test [5] was -2.6e-05 (inactive). Moreover, the slope in test [6] was 0.00799 (inactive).
With `CCCNS(=O)(=O)c1ccc(OCC(=O)NCc2ccc3c(c2)OCO3)cc1`, the cell count in test [1] amounted to 434. Besides, the inhibition in test [1] is 1.7% (inactive); in test [3], -93.9% (inactive); in test [7] it was 12.8% (inactive); in test [8], 17.9% (inactive). Further, the inhibition of aggregation in test [2] is -1.9% (inactive). The figures for the nuclei count in test [2] and in test [3] were 108% and 106%, respectively. Besides, in test [4], the fluorescence slope was -0.368 (inactive). The NADPH fluorescence slope in test [5] is -6.9e-05 (inactive). Also, the slope in test [6] was 0.00408 (inactive).
For the compound `Cc1nnc(SCC(=O)Nc2nccs2)s1`, the cell count in test [1] was 501. The inhibition was -10.8% (inactive) in test [1], -0.9% (inactive) in test [3], -7.71% (inactive) in test [7] and -7.69% (inactive) in test [8]. Besides, the inhibition of aggregation in test [2] was 12.1% (inactive). The nuclei count was found to be 116% in test [2] and 115% in test [3]. For the same compound, the fluorescence slope in test [4] is -0.413 (inactive). The NADPH fluorescence slope in test [5] was -7.7e-05 (inactive). The slope in test [6] is 0.00513 (inactive).
Regarding `Cc1ccc(-n2ncc(C(=O)N3CCc4ccccc4C3)c2NC(=O)c2ccco2)cc1C`, in test [1], the cell count was found to be 425. Besides, the inhibition in test [1] was 10.2% (inactive); in test [3], 0.3% (inactive); in test [7] it was 2.03% (inactive); in test [8], 20.1% (inactive). For the same compound, the inhibition of aggregation in test [2] is -0.3% (inactive). Besides, the nuclei count in test [2] turned out to be 100%; in test [3], 114%. For the same compound, in test [4], the fluorescence slope was -0.415 (inactive). The NADPH fluorescence slope in test [5] was -9.8e-05 (inactive). Further, the slope in test [6] was 0.00658 (inactive).
With `COc1cccc(-n2c(SC3CCOC3=O)nc3ccccc3c2=O)c1` (centres undefined), in test [1], the cell count was 387. Also, the inhibition was 2.4% (inactive) in test [1], 7.5% (inactive) in test [3], 2.92% (inactive) in test [7] and 18.7% (inactive) in test [8]. The inhibition of aggregation in test [2] is -18% (inactive). The nuclei count in test [2] is 101%; in test [3] it was 108%. Moreover, the fluorescence slope in test [4] was -0.435 (inactive). The NADPH fluorescence slope in test [5] was -5.4e-06 (inactive). In addition, in test [6], the slope is 0.00493 (inactive).
Turning to `CSC1=N/C(=C\C=C\c2cccs2)C(=O)S1`, the cell count in test [1] was found to be 374. For the same compound, the inhibition in test [1] is -11.5% (inactive); in test [3] it was 0.2% (inactive); in test [7] it was 10.5% (inactive); in test [8] it was 28.8% (inactive). In addition, the inhibition of aggregation in test [2] was -80.1% (inactive). Moreover, the nuclei count in test [2] was 106%; in test [3] it was 115%. In addition, in test [4], the fluorescence slope was -0.343 (inactive). Moreover, in test [5], the NADPH fluorescence slope was -4.4e-05 (inactive). The slope in test [6] is 0.00431 (inactive).
On to `Cc1ccc(NC2=NCC(=O)N2c2ccc3c(c2)OCCO3)c(C)c1`, for which the cell count in test [1] came to 463. The inhibition in test [1] is -14.4% (inactive); in test [3] it was -20.7% (inactive); in test [7], 5.69% (inactive); in test [8], 7.01% (inactive). Moreover, the inhibition of aggregation in test [2] was -2.6% (inactive). For the same compound, the nuclei count is 116% in test [2] and 97.3% in test [3]. Besides, the fluorescence slope in test [4] is -0.498 (inactive). For the same compound, the NADPH fluorescence slope in test [5] was -3.6e-05 (inactive). Also, the slope in test [6] is 0.00458 (inactive).
`Cc1ccc(S(=O)(=O)c2cc3c(=O)n4ccccc4nc3n(CC3CCCO3)c2=N)cc1C` (centres undefined): the cell count in test [1] was 716. In addition, the inhibition in test [1] was -1.6% (inactive); in test [3], 0.8% (inactive); in test [7], 13.6% (inactive); in test [8], 23.9% (inactive). Moreover, the inhibition of aggregation in test [2] is -3.3% (inactive). The nuclei count in test [2] amounted to 88.2%; in test [3] it was 106%. Also, the fluorescence slope in test [4] was -0.439 (inactive). The NADPH fluorescence slope in test [5] is -3.3e-05 (inactive). Also, the slope in test [6] is 0.00461 (inactive).
`COc1cc2c(cc1NC(=O)COC(=O)Cn1cnc3ccccc31)oc1ccccc12`: the cell count in test [1] is 403. Besides, the inhibition in test [1] was 7.7% (inactive); in test [3] it was -2.1% (inactive); in test [7] it was 20.9% (inactive); in test [8], 9.12% (inactive). The inhibition of aggregation in test [2] was -10.9% (inactive). Further, the nuclei count in test [2] came to 86.8%; in test [3], 110%. Also, the fluorescence slope in test [4] is -0.533 (inactive). For the same compound, the NADPH fluorescence slope in test [5] was -2.6e-05 (inactive). Moreover, the slope in test [6] was 0.00618 (inactive).
Regarding `O=C(COC(=O)C1CC(=O)N(c2ccccc2)C1)c1ccccc1` (centres undefined), the cell count in test [1] stood at 603. Further, the inhibition in test [1] is 2.4% (inactive); in test [3] it was -21% (inactive); in test [7] it was -13.2% (inactive); in test [8], -4.16% (inactive). The inhibition of aggregation in test [2] is -21% (inactive). Further, the values for the nuclei count in test [2] and in test [3] were 99.9% and 123%, respectively. Also, the fluorescence slope in test [4] was -0.604 (inactive). Also, the NADPH fluorescence slope in test [5] was -2.9e-05 (inactive). In test [6], the slope is 0.00601 (inactive).
For the compound `CCN1C(=O)c2ccccc2S(=O)c2ccc(C(=O)NC3CC3)cc21` (centres undefined), the cell count in test [1] is 533. In addition, the inhibition in test [1] was 0.6% (inactive); in test [3], 6.3% (inactive); in test [7], 17.3% (inactive); in test [8], 24% (inactive). Further, the inhibition of aggregation in test [2] was 20.1% (inactive). For the same compound, the values for the nuclei count in test [2] and in test [3] were 74.1% and 104%, respectively. Also, in test [4], the fluorescence slope was -0.505 (inactive). Moreover, the NADPH fluorescence slope in test [5] was -2.6e-05 (inactive). Besides, the slope in test [6] is 0.0077 (inactive).
For `O=C1CC(Cc2ccccc2)C(=O)N1CCCn1ccnc1` (centres undefined), the cell count in test [1] came out at 429. Also, the inhibition in test [1] was -4.9% (inactive); in test [3] it was 36.4% (inactive); in test [7], 17.7% (inactive); in test [8], 25% (inactive). In addition, in test [2], the inhibition of aggregation is 10.8% (inactive). The nuclei count in test [2] was found to be 100%; in test [3] it was 102%. In test [4], the fluorescence slope is -0.346 (inactive). Further, the NADPH fluorescence slope in test [5] is -6e-05 (inactive). Besides, the slope in test [6] was 0.00527 (inactive).
With `CS(=O)(=O)N1CCN(c2ccccc2NC(=O)c2ccc(-c3ccc(Cl)cc3Cl)o2)CC1`, the cell count in test [1] is 194. Also, the inhibition in test [1] was -3.5% (inactive); in test [3], 24.8% (inactive); in test [7], 12% (inactive); in test [8] it was 23.2% (inactive). In test [2], the inhibition of aggregation is 32.9% (active). For the same compound, the nuclei count in test [2] was 72.7%; in test [3] it was 54.7%. For the same compound, in test [4], the fluorescence slope is -0.357 (inactive). The NADPH fluorescence slope in test [5] was 2.6e-05 (inactive). Also, the slope in test [6] is 0.00896 (inactive).

The term inhibition denotes the relative decrease from the control value, in per cent.
